# Laboratory results from PubChem BioAssay (NCATS).
# Inconclusive results are not listed. Unmarked numbers belong to inactive results. The source made the active and inactive calls. Calls come from the whole dose curve; as a rule, active = well fitted inhibition curve with a large enough effect; inconclusive = small, poorly fitted or top-dose-only effect; inactive = flat fitted curve, though single readings scatter.
# Target: Lysine-specific demethylase 5B (Homo sapiens) (UniProt Q9UGL1)
# Experiment: Optimization screen for KDM5B Histone Demethylases FDH coupled qHTS against the LOPAC library (AID 1347166); for activity, negative = inhibition: 0% is about no effect
# Conditions: KDM5B demethylation, FDH-coupled NADH fluorescence (FDH is formaldehyde dehydrogenase); series mostly up to 57.5 µM; activity, negative = inhibition: at the top concentration
# Outline: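 KDM5BDeltaAP (200nM final) in 50mM HEPES pH 7.5, 0.01% Tween-20 was preincubated with compound for 10 min at room temperature. A substrate mix of 12.5uM H3K4Me3, 25uM a-ketoglutarate, ascorbate, Fe2+, NAD+ and formaldehyde dehydrogenase was then added. NADH fluorescence (340/450 nm) was read initially and after 30 min.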
# Potency is the fitted concentration of half-maximal effect.
# Sequence of Lysine-specific demethylase 5B (Homo sapiens) (Q9UGL1 whole entry, looked up): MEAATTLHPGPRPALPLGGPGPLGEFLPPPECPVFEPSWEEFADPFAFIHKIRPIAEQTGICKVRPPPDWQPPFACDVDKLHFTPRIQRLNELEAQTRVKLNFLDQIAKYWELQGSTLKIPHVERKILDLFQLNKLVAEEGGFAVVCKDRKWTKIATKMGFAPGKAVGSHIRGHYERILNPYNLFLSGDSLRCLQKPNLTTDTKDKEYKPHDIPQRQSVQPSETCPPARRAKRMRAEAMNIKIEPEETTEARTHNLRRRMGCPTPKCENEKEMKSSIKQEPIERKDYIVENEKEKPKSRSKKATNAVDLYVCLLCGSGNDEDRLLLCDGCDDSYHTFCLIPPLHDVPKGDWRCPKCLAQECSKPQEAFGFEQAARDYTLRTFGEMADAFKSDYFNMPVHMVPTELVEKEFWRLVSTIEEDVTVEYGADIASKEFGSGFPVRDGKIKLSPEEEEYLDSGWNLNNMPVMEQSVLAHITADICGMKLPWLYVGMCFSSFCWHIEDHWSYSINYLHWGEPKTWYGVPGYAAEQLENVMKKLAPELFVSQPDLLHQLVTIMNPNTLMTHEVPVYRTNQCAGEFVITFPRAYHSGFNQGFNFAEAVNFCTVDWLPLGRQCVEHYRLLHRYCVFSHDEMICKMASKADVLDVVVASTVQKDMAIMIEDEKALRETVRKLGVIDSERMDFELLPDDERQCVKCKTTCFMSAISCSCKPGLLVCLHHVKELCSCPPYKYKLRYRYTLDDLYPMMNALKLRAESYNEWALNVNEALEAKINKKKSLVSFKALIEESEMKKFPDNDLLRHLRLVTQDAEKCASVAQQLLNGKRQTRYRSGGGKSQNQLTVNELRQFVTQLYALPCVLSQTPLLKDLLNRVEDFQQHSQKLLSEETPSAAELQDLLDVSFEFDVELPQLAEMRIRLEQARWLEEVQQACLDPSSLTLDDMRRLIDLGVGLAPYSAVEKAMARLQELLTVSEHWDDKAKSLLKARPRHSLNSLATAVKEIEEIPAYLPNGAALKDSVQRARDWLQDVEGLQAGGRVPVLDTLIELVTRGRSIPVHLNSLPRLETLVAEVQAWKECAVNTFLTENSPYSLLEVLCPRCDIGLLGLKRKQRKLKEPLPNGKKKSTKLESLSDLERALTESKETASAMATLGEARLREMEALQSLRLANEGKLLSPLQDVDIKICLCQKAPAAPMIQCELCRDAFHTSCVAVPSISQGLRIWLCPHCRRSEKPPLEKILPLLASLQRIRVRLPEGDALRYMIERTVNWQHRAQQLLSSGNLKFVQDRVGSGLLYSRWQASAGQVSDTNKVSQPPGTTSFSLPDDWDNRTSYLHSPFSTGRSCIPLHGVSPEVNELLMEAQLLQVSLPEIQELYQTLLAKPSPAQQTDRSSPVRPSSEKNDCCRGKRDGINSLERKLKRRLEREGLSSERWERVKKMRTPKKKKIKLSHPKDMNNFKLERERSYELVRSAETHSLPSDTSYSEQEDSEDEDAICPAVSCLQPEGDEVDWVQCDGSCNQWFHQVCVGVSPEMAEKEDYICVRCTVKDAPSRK
Structure (SMILES),"activity, negative = inhibition",Potency
C[C@@H]1O[C@H](C[N+](C)(C)C)CS1,-20.9%,–
C#CCN[C@H](C)Cc1ccccc1,-7.44%,–
OCc1cnc[nH]1,-2.62%,–
COc1cc(CC(C)N)c(OC)cc1I (stereo not given),-8.43%,–
CC1(C(=O)O)C2CCC(O2)C1(C)C(=O)O (stereo not given),-0.0378%,–
C/C(O)=C(\C#N)C(=O)Nc1cc(Br)ccc1Br,2.28%,–
COc1ccc2c(c1)C13CCCCC1C(C2)N(C)CC3 (stereo not given),-2.99%,–
CCS(=O)(=O)Nc1cccc(C(=C2CCCCC2)c2cnc[nH]2)c1,-0.963%,–
N[C@@H](Cn1ccc(=O)[nH]c1=O)C(=O)O,0.51%,–
O=C1CC[C@@]2(O)C3Cc4ccc(O)c5c4C2(CCN3CC2CC2)[C@H]1O5 (stereo not given in full),-8.44%,–
COc1ccc2c(c1)[C@@]13CCCC[C@H]1[C@@H](C2)NCC3,-7.23%,–
C=CCN1CCC23c4c5ccc(O)c4O[C@H]2C(=O)CC[C@@]3(O)C1C5 (stereo not given in full),3.75%,–
CCCN1CC[C@@H]2c3cc(O)ccc3CC[C@@H]21,-10.3%,–
CC(C)(O)[C@@H]1C2OC(=O)[C@@H]1[C@]1(O)C[C@H]3O[C@]34C(=O)O[C@H]2[C@]14C (tested in a mixture with another compound),-1.39%,–
NC(=O)c1cc(N2CC2)c([N+](=O)[O-])cc1[N+](=O)[O-],-2.23%,–
CCCC[N+]1(C)C2CC(OC(=O)[C@H](CO)c3ccccc3)CC1C1OC12 (stereo not given in full),-5.22%,–
CN1CC[C@@]2(C)c3cc(O)ccc3N(C)C12 (stereo not given in full),–,2.51 µM (active)
CN1CCc2cccc(Cl)c2CC1,-4%,–
COc1ccc2[nH]c3c(c2c1)CCNC3,-23.5%,–
N[C@@H](CCl)C(=O)O,0.959%,–
